Test results published in PubChem BioAssay (Tox21).
Records with an inconclusive call do not appear. Entries that show only a call come without a potency. Active and inactive are the calls of the source. Unless noted, calls come from the whole dose curve; as a rule, active = well fitted curve in the direction sought with a large enough effect in the repeat runs; inconclusive = weak or mixed curves; inactive = no such curve, though single readings can be large; an effect the other way counts as inactive or inconclusive.

Key:
[1] = qHTS assay to identify small molecule agonists of the peroxisome proliferator-activated receptor delta (PPARd) signaling pathway - cell viability counter screen (AID 743211); conditions: PPARd-bla HEK293H viability, CellTiter-Glo luminescence, 17 h; series mostly up to 62.6 µM; note: nearly all actives have a fitted effect of over 55% in size
In short: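 HEK293H PPARd-bla, 3000 cells/well; 5 h preincubation 37C/5% CO2; cpd in DMSO, 17 h 37C; B/G FRET substrate 2 h RT; CellTiter-Glo 30 min RT, luminescence.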

[2] = biological target: Peroxisome proliferator-activated receptor delta (Homo sapiens) (UniProt Q03181); experiment: qHTS assay to identify small molecule agonists of the peroxisome proliferator-activated receptor delta (PPARd) signaling pathway (AID 743212; calls by dose curve; note: potency is the fitted concentration of half-maximal effect); conditions: HEK293H PPARd-UAS-bla, beta-lactamase FRET ratio, 17 h; series mostly up to 62.6 µM
In short: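 HEK293H UAS-bla reporter cells, human PPARd system; compounds delivered in DMSO after 5 h plating, then at 37 C. Beta-lactamase FRET read, 2 h RT substrate step.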

[3] = qHTS assay to identify small molecule antagonists of the peroxisome proliferator-activated receptor delta (PPARd) signaling pathway - cell viability counter screen (AID 743213); conditions: PPARd-bla HEK293H viability, CellTiter-Glo luminescence, 17 h; series mostly up to 62 µM; note: nearly all actives have a fitted effect of over 50% in size; note: potency is the fitted concentration of half-maximal effect
In short: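 Viability counter-screen, qHTS format: PPARd-bla HEK293H, L165041 300 nM final, 17 h compound exposure at 37 C, CellTiter-Glo luminescence after 30 min RT.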

[4] = qHTS assay to identify small molecule agonists of the farnesoid-X-receptor (FXR) signaling pathway - cell viability counter screen (AID 743218); conditions: FXR-bla HEK293T viability, CellTiter-Glo luminescence, 16 h; series mostly up to 62.6 µM; note: nearly all actives have a fitted effect of over 45% in size; note: potency is the fitted concentration of half-maximal effect
In short: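 Parallel cytotoxicity test: compound-treated (16 h, 37 C) HEK 293T FXR-bla reporter cells were lysed with CellTiter-Glo and luminescence recorded.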

[5] = qHTS assay to identify small molecule antagonists of the farnesoid-X-receptor (FXR) signaling pathway - cell viability counter screen (AID 743221; active = well fitted cell-killing curve with a large enough effect in the repeat runs, not every such curve was filed as active; note: nearly all actives have a fitted effect of over 50% in size); conditions: FXR-bla HEK293T viability, CellTiter-Glo luminescence, 16 h; series mostly up to 62.6 µM
In short: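 Luminescence from CellTiter-Glo measures cytotoxicity in GeneBLAzer FXR-UAS-bla HEK 293T cells. Cells were exposed to compounds with 50 uM chenodeoxycholic acid (final) for 16 h at 37 C, in wells also used for the reporter readout.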

[6] = qHTS assay to identify small molecule agonists of the vitamin D receptor (VDR) signaling pathway - cell viability counter screen (AID 743224); conditions: VDR-bla HEK293T viability, CellTiter-Glo luminescence, 16 h; series mostly up to 62.6 µM; note: nearly all actives have a fitted effect of over 50% in size; note: potency is the fitted concentration of half-maximal effect
In short: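 Plated VDR-bla cells (4 h, 37C) received compound, incubated 16 h, then LiveBLAzer substrate 2 h RT; CellTiter-Glo added afterwards, luminescence read at 30 min.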

[7] = qHTS assay to identify small molecule antagonists of the vitamin D receptor (VDR) signaling pathway - cell viability counter screen (AID 743225); conditions: VDR-bla HEK293T viability, CellTiter-Glo luminescence, 16 h; series mostly up to 61 µM; note: nearly all actives have a fitted effect of over 50% in size
In short: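 Read-out: CellTiter-Glo luminescence measured 30 min after reagent addition at room temperature. Cells were VDR-bla HEK 293T exposed 16 h at 37C, 5% CO2, to compound with 3 nM final calcitriol agonist.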

[8] = qHTS assay to identify small molecule agonists of the NFkB signaling pathway (AID 1159509; active = well fitted curve in the direction sought with a large enough effect in the signal ratio in the repeat runs, not every such curve was filed as active; the % refers to the signal ratio); conditions: NFkB-bla ME-180 cells, beta-lactamase FRET ratio, 5 h; series mostly up to 61 µM
In short: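 NFkB-bla ME-180 cells with a beta-lactamase reporter under an NF-kB response element were plated overnight, treated with compounds in DMSO for 5 hr at 37 C, then loaded with FRET substrate for 1.5 hr at room temperature.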

[9] = qHTS assay to identify small molecule agonists of the endoplasmic reticulum stress response signaling pathway (AID 1159516; active = well fitted activation curve with a large enough effect in the signal ratio in the repeat runs, not every such curve was filed as active; the % refers to the signal ratio); conditions: ESRE-bla HeLa, ER stress beta-lactamase reporter, 5 h; series mostly up to 61 µM
In short: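 An ESRE-bla HeLa cell assay: compounds were pin-transferred from DMSO onto overnight-plated cells and left 5 hr at 37 C. Substrate was then loaded for 2 hr at room temperature before reading fluorescence at 460 nm and 530 nm.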

[10] = qHTS assay to identify small molecule agonists of the endoplasmic reticulum stress response signaling pathway - cell viability counter screen (AID 1159517; calls by dose curve); conditions: ESRE-bla HeLa viability, CellTiter-Glo luminescence, 5 h; series mostly up to 61 µM
In short: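 Cells, HeLa ESRE-bla; density, 1,500/well; dosing, 5 hr at 37 C, 5% CO2; readout, CellTiter-Glo luminescence after 30 min RT.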

[11] = qHTS assay to identify small molecule antagonists of the retinoid-related orphan receptor gamma (ROR-gamma) signaling pathway - cell viability counter screen (AID 1159520); conditions: Tet-on RORgamma CHO cells viability, ATP luminescence, 16 h; series mostly up to 92.4 µM; note: nearly all actives have a fitted effect of over 50% in size
In short: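 Cytotoxicity was read from cellular ATP (CellTiter-Glo luminescence) after 16 hr at 37 C with 1 uM doxycycline induction. The inducer was added 2 hr after compound transfer to Tet-on ROR gamma CHO cells.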

[12] = biological target: Nuclear receptor ROR-gamma (Homo sapiens) (UniProt P51449); experiment: qHTS assay to identify small molecule antagonists of the retinoid-related orphan receptor gamma (ROR-gamma) signaling pathway (AID 1159521; note: nearly all actives have a fitted effect of over 50% in size; note: potency is the fitted concentration of half-maximal effect); conditions: Tet-on RORgamma CHO cells, RORE-luciferase, 16 h; series mostly up to 92.4 µM
In short: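 CHO Tet-on RORγ, RORE-luc reporter. Cpd 2 h pre-incubation, then dox hyclate 1 uM final, 16 h, 37 C/5% CO2. ONE-Glo luminescence; decrease = antagonist.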

[13] = qHTS assay to identify small molecule agonists of the AP-1 signaling pathway - cell viability counter screen (AID 1159525; calls by dose curve; note: nearly all actives have a fitted effect of over 55% in size); conditions: ME-180 AP-1-bla cells viability, ATP luminescence, 5 h; series mostly up to 76.8 µM
In short: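 Luminescent ATP readout (Cell Titer Glo, 30 min RT), normalised to DMSO and tetra n-octyl ammonium bromide controls. Cells were ME-180 AP-1-bla in 0.5% dialyzed FBS Opti-MEM, with a 5 h, 37 °C compound exposure.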

[14] = qHTS assay to identify small molecule agonists of the AP-1 signaling pathway (AID 1159526; calls by dose curve); conditions: ME-180 (cervical carcinoma) AP-1-bla reporter, beta-lactamase FRET ratio, 5 h; series mostly up to 76.8 µM
[15] = biological target: Peroxisome proliferator-activated receptor delta (Homo sapiens) (UniProt Q03181); experiment: qHTS assay to identify small molecule antagonists of the peroxisome proliferator-activated receptor delta (PPARd) signaling pathway (AID 743215; active = well fitted inhibition curve with a large enough effect in the signal ratio in the repeat runs, not every such curve was filed as active; the % refers to the signal ratio;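 note: cells stimulated with agonist L165041 at 300 nM final during compound exposure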); conditions: HEK293H PPARd-UAS-bla, beta-lactamase FRET ratio, antagonist, 17 h; series mostly up to 62 µM
In short: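 HEK293H UAS-bla, PPARd; agonist L165041 300 nM final with cpd in DMSO; 37 C 17 h; FRET substrate, RT 2 h; fluorescence intensity.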

[16] = biological target: Bile acid receptor (Homo sapiens) (UniProt Q96RI1); experiment: qHTS assay to identify small molecule agonists of the farnesoid-X-receptor (FXR) signaling pathway (AID 743220; active = well fitted activation curve with a large enough effect in the signal ratio in the repeat runs, not every such curve was filed as active; the % refers to the signal ratio); conditions: HEK293T FXR-UAS-bla, beta-lactamase FRET ratio, 16 h; series mostly up to 62.6 µM
In short: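 Beta-lactamase reporter under UAS control in GeneBLAzer FXR HEK 293T cells (5000/well) measured with LiveBLAzer FRET substrate after 2 h at room temperature. Compound exposure lasted 16 h at 37C.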

[17] = biological target: Vitamin D3 receptor (Homo sapiens) (UniProt P11473); experiment: qHTS assay to identify small molecule antagonists of the vitamin D receptor (VDR) signaling pathway (AID 743223; active = well fitted inhibition curve with a large enough effect in the signal ratio in the repeat runs, not every such curve was filed as active; the % refers to the signal ratio); conditions: VDR-UAS-bla HEK293T, beta-lactamase FRET ratio, 16 h; series mostly up to 61 µM
In short: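 Antagonist mode uses 1alpha,25-dihydroxyvitamin D3 at 3 nM final as stimulus. VDR-bla cells receive compounds in DMSO, incubate 16 h at 37C, then a beta-lactamase FRET substrate for 2 h at room temperature before fluorescence measurement.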

[18] = biological target: Bile acid receptor (Homo sapiens) (UniProt Q96RI1); experiment: qHTS assay to identify small molecule antagonists of the farnesoid-X-receptor (FXR) signaling pathway (AID 743217; active = well fitted inhibition curve with a large enough effect in the signal ratio in the repeat runs, not every such curve was filed as active; the % refers to the signal ratio); conditions: HEK293T FXR-UAS-bla, beta-lactamase ratio, CDCA-stimulated, 16 h; series mostly up to 62.6 µM
In short: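 GeneBLAzer FXR-UAS-bla HEK 293T, CDCA-stimulated (50 uM final). Compound treatment 16 h, 37 °C. Detection: beta-lactamase cleavage of B/G FRET substrate, fluorescence.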

[19] = biological target: Vitamin D3 receptor (Homo sapiens) (UniProt P11473); experiment: qHTS assay to identify small molecule agonists of the vitamin D receptor (VDR) signaling pathway (AID 743222; calls by dose curve); conditions: HEK293T VDR-UAS-bla, beta-lactamase FRET ratio, 16 h; series mostly up to 63.5 µM
In short: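 In VDR-bla cells, compound-induced beta-lactamase expression is quantified by FRET substrate fluorescence. Treatment lasts 16 h at 37C; substrate develops 2 h at room temperature.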

Chain of Vitamin D3 receptor (Homo sapiens) (P11473 whole entry, looked up): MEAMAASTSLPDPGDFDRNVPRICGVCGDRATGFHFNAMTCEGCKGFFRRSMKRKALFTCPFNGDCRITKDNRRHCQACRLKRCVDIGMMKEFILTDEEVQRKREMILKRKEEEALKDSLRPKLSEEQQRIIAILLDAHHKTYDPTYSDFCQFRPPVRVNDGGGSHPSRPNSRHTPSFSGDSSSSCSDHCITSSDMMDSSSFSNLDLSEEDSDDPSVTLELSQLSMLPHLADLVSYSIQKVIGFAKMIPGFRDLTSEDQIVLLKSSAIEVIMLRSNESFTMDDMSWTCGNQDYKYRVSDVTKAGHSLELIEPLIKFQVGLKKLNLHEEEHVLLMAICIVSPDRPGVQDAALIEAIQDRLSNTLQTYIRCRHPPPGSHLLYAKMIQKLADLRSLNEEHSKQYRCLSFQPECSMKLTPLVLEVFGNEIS
Chain of Bile acid receptor (Homo sapiens) (Q96RI1 whole entry, looked up): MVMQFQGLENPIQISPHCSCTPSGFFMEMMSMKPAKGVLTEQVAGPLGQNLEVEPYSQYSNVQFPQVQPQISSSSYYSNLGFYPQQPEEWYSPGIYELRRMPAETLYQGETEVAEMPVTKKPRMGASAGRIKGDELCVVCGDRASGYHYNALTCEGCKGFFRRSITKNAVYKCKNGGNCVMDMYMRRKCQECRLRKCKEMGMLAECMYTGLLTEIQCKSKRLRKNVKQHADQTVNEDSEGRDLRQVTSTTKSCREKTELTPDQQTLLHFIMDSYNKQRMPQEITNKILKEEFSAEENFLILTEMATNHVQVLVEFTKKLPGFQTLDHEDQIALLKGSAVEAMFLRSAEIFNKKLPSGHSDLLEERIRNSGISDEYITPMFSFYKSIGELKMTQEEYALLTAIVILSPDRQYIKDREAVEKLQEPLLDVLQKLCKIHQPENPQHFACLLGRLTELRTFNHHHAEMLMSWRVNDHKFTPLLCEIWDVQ
Chain of Peroxisome proliferator-activated receptor delta (Homo sapiens) (Q03181 whole entry, looked up): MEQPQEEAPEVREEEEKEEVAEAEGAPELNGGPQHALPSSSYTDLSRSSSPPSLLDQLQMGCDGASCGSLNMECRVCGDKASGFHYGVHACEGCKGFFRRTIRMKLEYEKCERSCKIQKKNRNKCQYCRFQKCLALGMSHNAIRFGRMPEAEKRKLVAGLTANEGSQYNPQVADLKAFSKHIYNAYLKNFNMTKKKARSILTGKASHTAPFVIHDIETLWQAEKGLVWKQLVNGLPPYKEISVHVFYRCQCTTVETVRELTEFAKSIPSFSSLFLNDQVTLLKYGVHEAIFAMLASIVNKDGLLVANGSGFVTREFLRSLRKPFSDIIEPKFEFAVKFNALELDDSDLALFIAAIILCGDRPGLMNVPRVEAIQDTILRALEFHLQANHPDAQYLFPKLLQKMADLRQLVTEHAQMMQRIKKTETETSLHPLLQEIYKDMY

Structure (SMILES)	Potency [1]	Potency [2]	Potency [3]	Potency [4]	Potency [5]	Potency [6]	Potency [7]	Potency [8]	Potency [9]	Potency [10]	Potency [11]	Potency [12]	Potency [13]	Potency [14]	Potency [15]	Potency [16]	Potency [17]	Potency [18]	Potency [19]
CCC(=O)C1CC(C(C)C)CC=C1C (centres undefined)	inactive	inactive	inactive	inactive	inactive	inactive	inactive	inactive	inactive	inactive	inactive	inactive	inactive	inactive					
CCn1cc(C(=O)O)c(=O)c2cc(F)c(N3CCNCC3)cc21	inactive	inactive	inactive	inactive	inactive	inactive	inactive	inactive	inactive	inactive	inactive	inactive	inactive	inactive	inactive				
C[C@H]1C[C@H](O)c2ccsc2S1(=O)=O	inactive	inactive		inactive	inactive	inactive	inactive	inactive	inactive	inactive	inactive	inactive		inactive	inactive				
O=c1c(O)c(-c2ccc(O)cc2)oc2cc(O)cc(O)c12	inactive		inactive		inactive	inactive	inactive	inactive	inactive	inactive	inactive	inactive	inactive	inactive		inactive			
COc1cc(C(=O)NCCCCCC(=O)O)cc(OC)c1OC	inactive	inactive	inactive	inactive	inactive	inactive	inactive	inactive	inactive	inactive	inactive	inactive	inactive	inactive			inactive		
Nc1ncnc2c1ncn2[C@H]1CC[C@@H](CO)O1	inactive	inactive		inactive	inactive	inactive		inactive	inactive	inactive	inactive	inactive	inactive	inactive	inactive	inactive	inactive	inactive	inactive
NC(=O)c1ccncc1	inactive	inactive	inactive		inactive	inactive	inactive	inactive	inactive	inactive	inactive	inactive	inactive	inactive	inactive				inactive
CCCCCC[C@@H](O)C/C=C\CCCCCCCC(=O)OCC(O)CO (some centres undefined)	inactive	49 µM (active)	inactive	inactive	inactive	inactive	inactive	inactive	inactive	inactive	inactive	inactive	inactive						
CC(C)(C)CC(=O)OCC(=O)[C@@]1(O)CC[C@H]2[C@@H]3CCC4=CC(=O)C=C[C@]4(C)[C@H]3[C@@H](O)C[C@@]21C	inactive		inactive	inactive	inactive	inactive	inactive	inactive	inactive	inactive	inactive	26.6 µM (active)		inactive					inactive
OC1(c2ccccc2)CCNCC1	inactive		inactive	inactive	inactive	inactive	inactive	inactive	inactive	inactive	inactive	inactive	inactive	inactive			inactive		
C=C/C(C)=C/C/C=C(\C)CCC=C(C)C		inactive	inactive		inactive	inactive	inactive	inactive	inactive	inactive	inactive	inactive	inactive	inactive	inactive		inactive	inactive	
CCCCCC#CC(=O)OC	inactive		inactive	inactive	inactive	inactive	inactive	inactive	inactive	inactive	inactive	inactive	inactive	inactive	inactive				
Cc1cc(O)c(C)c(C)c1O	inactive	inactive	inactive	inactive	inactive	29.8 µM (active)		inactive	inactive	inactive	inactive	inactive		inactive	inactive				
CC(=O)OCC(=O)NCCCOc1cccc(CN2CCCCC2)c1	inactive	inactive		inactive	inactive	inactive	inactive	inactive	inactive	inactive	inactive	inactive	inactive	inactive		inactive	inactive	inactive	inactive
CN(C)CCC=C1c2ccccc2C=Cc2ccccc21			23.7 µM (active)	11.9 µM (active)		inactive		inactive	inactive	inactive	inactive	inactive	inactive		inactive		inactive		
CCOC(C)=O	inactive	inactive		inactive	inactive	inactive	inactive	inactive	inactive	inactive	inactive	inactive	inactive	inactive	inactive		inactive		inactive
CC(=O)OCC[N+](C)(C)C	inactive	inactive	inactive	inactive	inactive	inactive	inactive	inactive	inactive	inactive	inactive	inactive	inactive		inactive	inactive	inactive	inactive	
CCCCCCCCCI	inactive	inactive	inactive	inactive	inactive	inactive	inactive	inactive	inactive	inactive	inactive	inactive	inactive		inactive				
